YB-1 expression – YB-1 expression inhibition. delta delta Cp (YB-1 minus CDIP) (no concentration beside the values). U2OS, qRT-PCR YB-1 vs CDIP delta delta Cp, 16 h; stronger effect = higher value; zero = DMSO, each unit about twofold. 0.37% of 30,000 active;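 active = delta delta Cp rounded down to an integer at or above 3, about 3 SD of DMSO wells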;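 also: higher means less YB-1 transcript or more CDIP transcript relative to DMSO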
NOMO-1 viab – STK33 inhibitor candidate reducing NOMO-1 cell viability. NOMO-1 AML viability, CellTiter-Glo luminescence, 72 h. inhibition, % (no concentration beside the values). 7.5% of 37,000 active; in the data active = inhibition above about 80%; inconclusive = no clear call, values can overlap the other calls
U2OS ROS induce – inducers of reactive oxygen species in cancer cells. 2% of 46,000 active. ROS induction (% of piperlongumine), % at 10 µM. U2OS ROS induction, H2DCF-DA fluorescence; in the data active = ROS induction above about 79%, passing the limit was not always enough; inconclusive = no clear call, values can overlap the other calls;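 also: 0% = DMSO vehicle median and 100% = reference compound median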
PD-1 reversal – activators reversing PD-1 mediated T-cell inhibition | primary human CD4 T cells, PD-L1 beads, CellTiter-Glo 96 h | activation, % (test concentration not listed) | 29,000 tested, under 10 active; call rule not given here;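 also: 0% = median vehicle wells and 100% = positive control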
MITF inh – inhibitors of MITF. TRPM1 promoter luciferase, luminescence, 24 h. inhibition, % (concentration not given with the values). 0.28% of 37,000 active. AID 2240; in the data active = inhibition above about 85%; inconclusive = no clear call, values can overlap the other calls; inactive = below about 68%;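 also: human melanocyte line stably carrying TRPM1 promoter luciferase reporter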
* marks the source's active call; other numbers are inactive results; ? = inconclusive; nt = no result given. Many of the other results were omitted from the sample, so hits are more common in it than they were.

SMILES	YB-1 expression	NOMO-1 viab	U2OS ROS induce	PD-1 reversal	MITF inh
C[C@@H]1CN([C@H](C)CO)C(=O)Cc2cc(NC(=O)c3ccncc3)ccc2O[C@H]1CN(C)Cc1ccc(Oc2ccccc2)cc1	-0.00392	30.9	126.8*	-1.5	1.7
C[C@H]1CN([C@@H](C)CO)C(=O)Cc2cc(NC(=O)CCC(F)(F)F)ccc2O[C@@H]1CN(C)Cc1ccc(-c2ccccc2)cc1	0.127	97.1*	59.1	nt	31.7
CCOc1ccc(-c2nc3ccc(-c4nc5ccc(N6CCN(C)CC6)cc5[nH]4)cc3[nH]2)cc1	0.895	115.7*	-5.3	nt	79.5
COc1cccc2cc(-c3nnc(SCC(=O)Nc4cccc(F)c4)n3C)oc12	nt	12.0	0.5	-1.4	-13.4
C[C@@H]1CN([C@@H](C)CO)C(=O)c2cccc(NC(=O)NC3CCCCC3)c2O[C@H]1CN(C)CC1CC1	0.00214	25.2	3.3	nt	18.7
C[C@H](CO)N1C[C@H](C)[C@H](CN(C)Cc2cccc(C(F)(F)F)c2)Oc2ncc(-c3cccc(C(F)(F)F)c3)cc2C1=O	0.606	nt	160.5*	nt	nt
C[C@@H]1CN([C@H](C)CO)C(=O)c2cc(NC(=O)CCC(F)(F)F)ccc2O[C@H]1CN(C)Cc1ccc(Oc2ccccc2)cc1	-0.134	85.1*	22.4	nt	16.4
Cc1cccc(OCC(=O)Nc2cccc(-c3nc4cc(C)ccc4o3)c2)c1	nt	4.6	nt	nt	-19.1
COc1ccc(C(=O)CC2(O)C(=O)N(Cc3ccc(C)cc3)c3ccc(Cl)cc32)cc1[N+](=O)[O-] (configuration not stated)	nt	124.0*	70.3	-12.9	48.1
C[C@@H]1CN([C@@H](C)CO)C(=O)c2cccc(NC(=O)Nc3ccc(C(F)(F)F)cc3)c2O[C@H]1CN(C)C(=O)Nc1ccc(C(F)(F)F)cc1	-0.394	104.9*	14.3	nt	60.2
COc1ccc(-c2nc3ccccc3s2)cc1NC(=O)COc1ccc(Br)cc1	nt	13.0	-8.5	0.0	-24.3
C[C@@H]1CN([C@H](C)CO)C(=O)c2cccc(NC(=O)Nc3ccc(C(F)(F)F)cc3)c2O[C@H]1CN(C)Cc1ccc(C(F)(F)F)cc1	-0.591	?	22.4	-5.1	43.8
C[C@@H]1CN([C@H](C)CO)C(=O)Cc2cc(NS(=O)(=O)c3cccs3)ccc2O[C@H]1CN(C)Cc1ccc(Oc2ccccc2)cc1	-0.174	88.5*	?	nt	31.6
COC(=O)CCCCCCC(=O)N/N=C/c1cc(OC)c(OC)cc1[N+](=O)[O-]	-0.278	nt	118.5*	nt	nt
Cc1cccc(-c2nnc(SCC(=O)Nc3ccccc3F)o2)c1	nt	42.8	-3.2	-0.2	88.2*
CCc1nc2sc(C)c(C)c2c(=O)n1N	0.166	22.1	0.5	4.5	11.6
CNC(=O)COc1ccc(Nc2nnc(-c3ccc(OC)cc3)c3ccccc23)cc1	nt	14.0	nt	nt	-11.8
Cc1noc(C)c1NC(=O)Nc1cccc2c1O[C@@H](CN(C)S(C)(=O)=O)[C@H](C)CN([C@H](C)CO)C2=O	0.0697	17.9	100.3*	1.4	-3.4
C=C1CC[C@@H](O)[C@]2(C)C[C@H]3OC(=O)C(=C)[C@H]3CC12 (some centres not stated)	-0.479	104.3*	60.0	-5.7	37.7
O=C(Nc1ccc(S(=O)(=O)N2CCCC2)cc1)c1ccc(COc2ccc3c(c2)CCC3)cc1	nt	nt	87.4*	nt	nt
Cc1ccc(O)c(NC(=O)c2nc3ncccn3n2)c1	nt	5.4	-31.8	2.5	-21.5
O=C(/C=C/c1ccccc1)c1ccc(O)cc1	-0.493	105.5*	53.3	nt	-34.5
CCCCC(=O)O[C@H]1CCC2C3CCc4cc(O)ccc4C3CC[C@@]21C (some centres not stated)	0.052	54.4	4.7	nt	-24.1
COc1ccc(S(=O)(=O)Nc2cccc3c2O[C@@H](CN(C)Cc2ccc(C(F)(F)F)cc2)[C@@H](C)CN([C@H](C)CO)C3=O)cc1	0.848	96.1*	16.8	-3.2	26.0
C[C@@H]1CN([C@H](C)CO)C(=O)c2cc(NC(=O)Nc3ccc(C(F)(F)F)cc3)ccc2O[C@@H]1CN(C)CC1CCCCC1	0.111	126.2*	23.1	-6.1	2.9
SMILES	YB-1 expression	NOMO-1 viab	U2OS ROS induce	PD-1 reversal	MITF inh
O=C1CSc2ccc(C(=O)NC3CCCCCC3)cc2N1	nt	nt	-2.6	nt	nt
C[C@@H]1CN([C@@H](C)CO)C(=O)c2cccc(NC(=O)CCCCCC(=O)Nc3ccccc3N)c2O[C@@H]1CN(C)C(=O)Nc1ccc(C(F)(F)F)cc1	-0.592	118.3*	-6.6	-1.0	0.4
COCCOC(=O)N1C(=O)[C@@]2(c3cc(C#CCCO)ccc31)[C@H](C(=O)NC[C@H](O)c1ccccc1)[C@H]1C(=O)O[C@H](c3ccccc3)[C@H](c3ccccc3)N1[C@@H]2c1ccccc1OCCO	0.205	nt	22.8	nt	nt
C[C@@H]1CN([C@@H](C)CO)C(=O)c2cccc(NC(=O)Nc3ccc(C(F)(F)F)cc3)c2O[C@@H]1CN(C)Cc1ccc(-c2ccccc2)cc1	-0.273	125.0*	52.4	nt	7.8
Cc1ccc(C(=O)CC2(O)C(=O)N(CC(N)=O)c3ccccc32)s1 (configuration not stated)	nt	-1.2	-12.6	2.5	4.6
COc1cc(C2NC(=S)NC(c3ccccc3)=C2C(=O)c2ccccc2)cc(I)c1OCCO (configuration not stated)	nt	25.9	6.4	-3.9	-22.1
C=C1C2=C(O[C@H](/C(C)=C/C(C)CC(C)CC)[C@@H](O)[C@@H]2O)C(=O)N1OC (some centres not stated)	-0.379	107.2*	149.1*	0.2	-2.4
C[C@@H]1CN([C@H](C)CO)C(=O)c2cc(NC(=O)C3CCCCC3)ccc2O[C@H]1CN(C)Cc1ccc(-c2ccccc2)cc1	0.0804	4.6	40.4	-3.1	5.9
C[C@H]1CN([C@@H](C)CO)C(=O)Cc2cc(NC(=O)NC3CCCCC3)ccc2O[C@@H]1CN(C)Cc1ccncc1	-0.19	17.6	1.3	0.9	-13.5
CCCNC(=O)Nc1ccc(N2CCC(C(F)(F)F)CC2)nc1	0.719	-33.7	19.8	0.0	-16.9
C[C@]1(O)CC[C@@H]2C(C(=O)O)=CO[C@@H](O[C@@H]3O[C@H](COC(=O)/C=C/c4ccc(O)c(O)c4)[C@@H](O)[C@H](O)[C@H]3O)[C@@H]21	-0.224	-23.4	-8.5	-0.4	-6.7
C[C@@H]1CN([C@H](C)CO)C(=O)c2cccc(NC(=O)Nc3ccc(F)cc3)c2O[C@H]1CN(C)S(C)(=O)=O	0.183	17.2	18.3	-0.6	5.4
Cc1ccc(Cn2nc(C)cc2C(=O)Sc2ccccc2)cc1	0.116	92.5*	64.5	-8.7	7.0
CCN(CC)S(=O)(=O)c1ccc(Cl)c(C(=O)Oc2ccc(C)c(C)c2)c1	9.08*	22.7	14.3	2.2	0.6
C[C@@H]1CN([C@H](C)CO)C(=O)Cc2cc(NC(=O)CCN3CCOCC3)ccc2O[C@H]1CN(C)Cc1ccc(C(=O)Nc2ccccc2N)cc1	-0.171	-2.8	20.6	-0.1	-5.2
C[C@@H]1CN([C@H](C)CO)C(=O)c2cccc(NC(=O)Nc3ccc(C(F)(F)F)cc3)c2O[C@@H]1CN(C)Cc1ccc(Oc2ccccc2)cc1	0.0169	106.6*	4.8	nt	-3.9

Source: PubChem BioAssay
